Records with an inconclusive call do not appear. Where a call stands in place of a potency, no number is given. Calls of active or inactive are those of the source. The call rests on the fitted dose curve; in most records, active means well fitted activation curve with a large enough effect; inconclusive means small, poorly fitted or top-dose-only effect; inactive means no such curve, though single readings can be large or run the other way.
Assay: qHTS Assay for Rab9 Promoter Activators: Initial hit validation from the primary screen
Conditions: Huh7 Rab9 promoter luciferase reporter, 24 h; series mostly up to 46.1 µM
Text: NIH Chemical Genomics Center [NCGC] NIH Molecular Libraries Probe Production centers Network [MLPCN] MLPCN Grant: MH089537-01 Assay Submitter (PI): Yiannis A. Ioannou NCGC Assay Overview: Niemann Pick Type C (NPC) is a rare neurodegenerative lipidosis that is characterized by lipid storage in the endosomal/lysosomal system. Treatment modalities for this devastating disease are currently non-existent due to the severe obstacles associated with accessing the central nervous system with proteins or genes (Ioannou, 2000). We have developed a new paradigm, termed "Orphan Receptor Bypass Therapy" (ORByT), to address these disorders. This paradigm posits the existence of endogenous "suppressor" proteins whose expression can dramatically improve LSD pathogenesis. The goal is the identification/discovery of small chemical compounds that can modulate the expression of these proteins and provide a new treatment modality for these devastating disorders. One such protein whose overexpression reverses aspects of the NPC phenotype is Rab9. We have developed and optimized a cell based luciferase reporter assay in 1536 well format for the identification of up-regulators of the Rab9 promoter. This assay presents data on the validation of hits from the primary screen.
The Rab9 promoter is cloned in front of the luciferase reporter gene, therefore […] promoter activation results in luciferase expression. Frozen stock of the Rab9 promoter transfected Huh7 cells were obtained from the laboratory of Dr. Yiannis Ioannou (The Mount Sinai School of Medicine, New York, NY). Cells were propagated and maintained at NCGC in medium containing RPMI-1640 supplemented with 10% FBS, 2mM L-glutamine, and 50ug/ml penicillin/streptomycin. Cells were harvested in and plated for assays in OP-MEM I reduced-serum medium supplemented with 10% FBS. The Amplite luciferase reporter gene assay kit was purchased from ABD Bioquest and prepared/stored according to manufacturers recommendations. qHTS Assay Setup: 1.Dispensed 5ul of Huh7 cells stably expressing Rab9-luciferase at a density of 1500 cells per well 1536-well plates. 2.Incubate cells at 37C, 5% CO2, and 95% humidity for 2 hours. 3.Transferred 23nl per well of compound in DMSO solution. 4.Incubated at 37C, 5% CO2, and 95% humidity for 24 hours. 5.Dispensed 3ul per well of Amplite reagent(ABD Bioquest) per well. 6.Incubate at ambient for 10 minutes. 7.Read using the luminescence protocol on the ViewLux plate reader (Perkin Elmer).
Potency means the concentration at half of the fitted maximal effect.

Compound	Potency
Cc1ccc(S(=O)(=O)N2CCN(c3cnn(C)c(=O)c3Cl)CC2)cc1	inactive
CCCCCCC(=O)Nc1ccc(C(=O)N/N=C/c2cccnc2)cc1	inactive
Cn1c(SCc2ccccc2)nnc1-c1cnccn1	14100 nM (active)
Cc1cccc(C)c1NC(=O)Nc1cccs1	inactive
COc1ccc(/C=C\c2onc(C)c2S(=O)(=O)N2CCC(C(=O)NCCC(C)C)CC2)cc1	inactive
Cc1ccc(C2C3=C(CC(C)(C)CC3=O)N(CCN3CCOCC3)C3=C2C(=O)CC(C)(C)C3)cc1	inactive
COCCNC(=O)Cn1nc(-c2ccccc2)c2ccccc2c1=O	inactive
CC(Sc1nnc(C(F)(F)F)n1C)C(=O)Nc1ccc(S(N)(=O)=O)cc1 (stereo not given)	inactive
COc1ccc(-c2nnc(SCC(=O)/C(C#N)=C(\C)N)o2)cc1	315 nM (active)
O=S(=O)(c1cccs1)N1CCN(c2ncccn2)CC1	inactive
CCc1cc2c(N=Nc3c(O)[nH]c4ccccc34)ncnc2s1	inactive
Cc1cc(C)cc(N(CC(=O)NC2CCCC2)C(=O)CNC(=O)c2ccco2)c1	inactive
CCCc1cc(C(=O)Nc2ccccc2SC)no1	25000 nM (active)
COc1ccc(NC(=O)Nc2ccc(Cc3ccncc3)cc2)cc1OC	inactive
CN(C)/C=N/c1c(C#N)cnn1-c1nc2ccccc2s1	inactive
CCN(Cc1nc2cc(Cl)ccc2c(=O)[nH]1)C(=O)C1CC(=O)N(c2cccc3ccccc23)C1 (stereo not given)	inactive
CC(=O)Nc1ccc(NC(=O)COc2ncnc3ccccc23)cc1	inactive
O=[N+]([O-])c1cnccc1Nc1ccc(F)cc1	inactive
COc1ccccc1N(C(=O)c1snc(C(N)=O)c1N)C(C(=O)NC1CCCCC1)c1cccc(OC)c1OC (stereo not given)	inactive
Cc1ccc2c(c1)sc1nc(=O)n(-c3ccccc3)c(=O)n12	499 nM (active)

Compound	Potency
O=C(Nc1ccc(-c2nc3cccnc3s2)cc1)c1ccc(Cl)nc1	888 nM (active)
O=C(CCc1cccc(Cl)c1)NC1CCCN(Cc2ccccc2F)C1 (stereo not given)	inactive
COc1ccc(-n2c(N)c(C(=O)NCc3ccco3)sc2=S)cc1	inactive
CCOC(=O)c1ccc(-c2nnc(-c3ccc(Cl)cc3Cl)o2)cc1	705 nM (active)
CCCOC(=O)Cn1cnc2scc(-c3ccc(OC)cc3)c2c1=O	inactive
COc1ccc(S(=O)(=O)N2CCCC(C(=O)NCc3ccncc3)C2)cc1Cl (stereo not given)	inactive
Cc1ccc(C#N)c(SCC(=O)Nc2nccs2)n1	791 nM (active)
CCCCc1cc(=O)oc2cc(OCC(=O)N3CCOCC3)ccc12	inactive
O=C(COC(=O)c1ccc(-c2nnc(-c3ccccc3)o2)cc1)c1ccccc1	396 nM (active)
CCC(=O)N1c2ccccc2NC2=C(C(=O)CCC2)C1c1ccc(N(C)C)cc1 (stereo not given)	inactive
Cc1[nH]n(-c2cccc3ccccc23)c(=O)c1/C=N/c1sc2c(c1C#N)CCC2	inactive
CCOCC(=O)Nc1c(C(=O)Nc2ccc3c(c2)OCCO3)oc2ccccc12	628 nM (active)
O=C(NC(=S)Nc1ccc(CN2CCCCC2)cc1)c1cc2ccccc2o1	inactive
Cc1ccc(C)c(Nc2cc(C)nc3ncnn23)c1	inactive
Cc1ccccc1NC(=O)CSc1ccc(-c2cccnc2)nn1	inactive
Cc1ccc(C(=O)NC2CCN(CC(=O)Nc3c(C)cc(C)cc3C)CC2)cc1	inactive
Cc1nn(CCCC(=O)NCc2ccc(F)cc2)c(C)c1[N+](=O)[O-]	inactive
COc1ccc(-c2csc(Nc3ncccn3)n2)cc1C	281 nM (active)
COc1cccc(CNC(=O)CN(c2cc(C)cc(C)c2)S(=O)(=O)c2c(C)noc2C)c1	inactive
CCC(C)(C)NC(=O)C(c1ccc(OC)cc1)N(Cc1cccs1)C(=O)CCC(=O)Nc1cc(C)on1 (stereo not given)	inactive
